Rab9 promoter act: qHTS Assay for Rab9 Promoter Activators; Huh7 Rab9 promoter-luciferase reporter, luminescence, 24 h; Potency, µM (series often up to 9.22 µM), for the others: at the highest dose activation, negative = inhibition, most hits filed as activators; actives 2.8% (n = 320,000); further: % of control where 0% means no effect; nearly all actives have a fitted effect of over 60% in size
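Luminescence read-out: Huh7 cells stably expressing Rab9-luciferase, treated 24 h with compound at 37 °C, then lysed with luciferase reagent for 10 min at ambient before reading.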
NPC1 promoter act: qHTS Assay for NPC1 Promoter Activators; actives 2.4% (n = 320,000); Potency, µM (titrated, usually from 9.22 µM), inactives show at the highest dose activation, actives largely listed as activators; Huh7 NPC1 promoter luciferase reporter, 24 h; further: % of control where 0% means no effect; nearly all actives have a fitted effect of over 60% in size
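Stably transfected Huh7 (NPC1 promoter→luciferase), 1500 cells/well in Opti-MEM + 10% FBS, 2 h settle, then compound 24 h at 37 °C. Luminescence after 10 min with Amplite reagent.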
ELG1 genotox: qHTS screen for small molecules that induce genotoxicity in human embryonic kidney (HEK293T) cells expressing luciferase-tagged ELG1. actives 1.3% (n = 330,000). AID 504466, 2011. HEK293T ELG1-luciferase reporter, luminescence, 16 h. Potency, µM (highest dose often 46 µM), without a hit: at the highest dose activity change, positive = activation, most hits filed as activators; further: % of control where 0% means no effect; nearly all actives have a fitted effect of over 60% in size
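HEK293T cells expressing luciferase-tagged ELG1 were treated with compound or DMSO for 16 hr at 37°C. Luciferase activity was then read after 30 min with ONE-Glo at room temperature; rising signal flags genetic stress.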
SMN2 splice up: qHTS Assay for Enhancers of SMN2 Splice Variant Expression. HEK293 SMN2-luciferase splicing reporter, luminescence, 30-36 h. Potency, µM (titrated, usually from 46.1 µM), for inactives: at the highest dose activity change, positive = activation, most hits filed as activators. actives 2.8% (n = 210,000); further: % of control where 0% means no effect; nearly all actives have a fitted effect of over 55% in size
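HEK293 cells carry an SMN2 […]–luciferase reporter in which exon 7 inclusion puts luciferase in frame. Cells were plated 10-12 h before compound addition, then incubated 30-36 h at 37C. ONE-Glo luminescence was read; sodium butyrate at 4.5 mM final served as control.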
FLuc modulator: qHTS profiling assay for firefly luciferase inhibitor/activator using purifed enzyme and Km concentrations of substrates (counterscreen for miR-21 project). purified FLuc, Km substrates, luminescence inhibition. actives 6.9% (n = 360,000). AID 588342, 2011. Potency, µM (series often up to 57.5 µM), inactives show at the top dose activity change, negative = inhibition, usual class: inhibitors;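 further: plate controls were vehicle for no effect and reference inhibitor for full effect; nearly all actives have a fitted effect of over 55% in size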
Target sequence (P08659 whole entry, looked up): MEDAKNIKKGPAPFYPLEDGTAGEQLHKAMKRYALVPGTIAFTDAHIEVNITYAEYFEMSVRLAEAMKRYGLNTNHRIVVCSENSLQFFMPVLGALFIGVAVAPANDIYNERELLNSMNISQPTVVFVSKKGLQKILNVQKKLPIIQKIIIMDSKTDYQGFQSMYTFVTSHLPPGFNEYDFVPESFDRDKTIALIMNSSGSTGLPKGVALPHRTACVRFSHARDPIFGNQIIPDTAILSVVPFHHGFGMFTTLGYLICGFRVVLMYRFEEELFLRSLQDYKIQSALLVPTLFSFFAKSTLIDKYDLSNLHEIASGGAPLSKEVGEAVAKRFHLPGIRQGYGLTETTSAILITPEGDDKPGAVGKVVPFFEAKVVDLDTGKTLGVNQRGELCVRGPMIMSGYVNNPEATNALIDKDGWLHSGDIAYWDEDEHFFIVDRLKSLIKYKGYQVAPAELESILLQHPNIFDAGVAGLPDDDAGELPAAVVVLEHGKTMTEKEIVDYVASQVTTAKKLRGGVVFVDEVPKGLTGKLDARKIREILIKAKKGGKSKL
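Purified P. pyralis luciferase, 10 nM final, with Km-level 10 uM D-luciferin and 10 uM ATP in 50 mM Tris acetate pH 7.5, 10 mM Mg acetate, 0.01% Tween-20, 0.05% BSA; 6-point qHTS titration about 60 µM downward; luminescence read.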
Active calls of the source: *; ? = inconclusive; . = no result given. Most compounds without a hit are left out; they make up all but 7.5% or so of the library. The call rests on the fitted dose curve; in most records, active means well fitted curve in the direction sought with a large enough effect; inconclusive means small, poorly fitted or top-dose-only effect, or another doubt; inactive means no such curve, though single readings can be large; an effect the other way counts as inactive or inconclusive. Potency means the concentration at half of the fitted maximal effect.

SMILES	Rab9 promoter act	NPC1 promoter act	ELG1 genotox	SMN2 splice up	FLuc modulator
COc1ccccc1/C=C/C=N/NC(=O)c1cnccn1	23%	14%	13%	.	?
Clc1ccc(-c2ccc(C=Nc3ccc(N4CCOCC4)cc3)o2)cc1	1%	2%	0%	-33%	4.8µM*
O=C(NCCCn1ccnc1)c1ccc(Cl)c(S(=O)(=O)N2CCOCC2)c1	3%	7%	1%	-10%	2%
O=C(c1cc(-c2ccncc2)nc2ccccc12)N1CCN(c2ccccn2)CC1	-6%	-23%	-10%	4%	?
Cc1ccc(S(=O)(=O)NC(=O)NCc2ccc3c(c2)OCO3)cc1	3%	1%	4%	?	3%
Cc1c(C(=O)NCC2CCCO2)oc2ccc3c(c12)C(=O)CC(C)(C)O3 (stereo not given)	2.5µM*	?	?	.	2.7µM*
CCn1c(SCC(=O)c2ccc(Cl)cc2)nnc1C(C)C	?	?	?	2%	19µM*
Oc1c(Cl)cccc1C=Nc1cc(C(F)(F)F)ccc1N1CCCC1	-3%	0%	2%	21%	2%
CC(=O)N1CCN(C(=O)c2ccco2)CC1	-4%	4%	-1%	.	1%
Cc1csc(NC(=O)Cc2c(F)cccc2Cl)n1	3.2µM*	3.5µM*	?	.	?
O=C(C1CC(c2ccc(F)cc2)=NO1)N1CCc2ccccc2C1 (stereo not given)	-12%	3%	?	15%	?
CC1CC(C)CN(C(=O)c2ccc(NS(=O)(=O)c3ccc4[nH]c(=O)[nH]c4c3)cc2)C1 (stereo not given)	1%	1%	1%	.	5%
CC1CCN(S(=O)(=O)c2ccc(NC(=O)CN3CCN(C)CC3)cc2)CC1	-1%	-4%	-1%	-15%	-1%
Cc1cccnc1NC(=O)c1cc2ccccc2oc1=O	1µM*	1.8µM*	2.1µM*	20µM*	0.6µM*
O=C(Nc1ncccc1Cl)C1COc2ccccc2O1 (stereo not given)	9%	-2%	?	-15%	17µM*
COc1ccc(-c2noc(CCCC(=O)O)n2)cc1	-17%	-17%	-1%	25%	11µM*
O=[N+]([O-])c1ccc2c(c1)nnn2-c1ccccc1	-1%	2%	5%	.	-1%
CC(C)c1ccc(OCc2ccc(C(=O)N(C)C)o2)cc1	1.6µM*	2.8µM*	10µM*	.	24µM*
Clc1ccccc1/C=C/c1nc(-c2cccnc2)no1	0.63µM*	1.3µM*	?	.	1.7µM*
COC(=O)c1sccc1NC(=O)c1ccccc1	-3%	-5%	0%	8%	-2%
Cc1nc2ccc(-c3nc4ccccc4o3)cc2[nH]1	0.45µM*	0.71µM*	?	?	2.4µM*
O=C(COc1ccccc1)NCCSCc1ccc(Cl)cc1	-2%	-2%	1%	-10%	2%
Cc1ccc(NC(=O)c2cncc(Br)c2)c(O)c1	?	?	-1%	?	17µM*
COc1ccccc1N=c1oc2cc(O)ccc2cc1C(=O)NCC1CCCO1 (stereo not given)	-5%	-4%	0%	-1%	-7%
c1ccc(CSc2nc3ccccc3[nH]2)cc1	0.79µM*	0.79µM*	?	.	3.4µM*
SMILES	Rab9 promoter act	NPC1 promoter act	ELG1 genotox	SMN2 splice up	FLuc modulator
Cc1ccc(/C(N)=N/OC(=O)c2ccc(C)cc2Cl)cc1	0.71µM*	1.1µM*	?	?	0.85µM*
COc1cc(CNCc2cccs2)ccc1OCC(=O)NC(C)(C)C	-3%	-1%	1%	-13%	5%
COc1ccc(-n2c(N)c(C(=O)NCC3CCCO3)sc2=S)cc1 (stereo not given)	-2%	-2%	0%	23%	3%
CC(=O)Nc1ccc(NC(=O)COc2cc(O)c3c(c2)OC(C)(C)CC3=O)cc1	2%	11%	10%	.	21µM*
COc1ccc(Cl)cc1C(=O)NNC(=O)c1csc(N2CCOCC2)n1	3%	-1%	-6%	.	-16%
O=C(Nc1ccc2oc(-c3cccnc3)nc2c1)c1ccc2c(c1)OCCO2	29%	11%	?	.	2.4µM*
O=C(CSc1nc(-c2ccc(F)cc2)cs1)N1CCOCC1	?	29%	18µM*	62%	?
Nc1nn(-c2ccccc2)c2ccc([N+](=O)[O-])cc12	-1%	12%	11%	.	17µM*
O=S(=O)(Cc1ccccc1)N1CCN(Cc2ccccc2)CC1	-1%	-1%	1%	-6%	-1%
COc1cc(C2Nc3cccc4cccc(c34)N2)ccc1O	18%	?	-2%	.	13µM*
CCOC(=O)c1cccc(NC(=O)c2cc3ccccc3o2)c1	1.3µM*	?	-4%	.	5.4µM*
O=C(Nc1ccc2c(c1)OCCO2)c1ccc(Cl)cc1Cl	0.28µM*	0.45µM*	?	.	1.2µM*
COc1ccc(-c2csc(NCc3ccco3)n2)cc1	0.56µM*	0.89µM*	?	13µM*	1.1µM*
Cc1ccc2c(c1)NC(=O)CC(c1ccccc1)=N2	?	10%	13%	?	12µM*
Cc1ccc2nc(/C(C#N)=C/c3ccc(O)c(O)c3)[nH]c2c1	?	-1%	?	.	19µM*
CCOC(=O)N1CCN(C(=O)c2oc3ccc(S(=O)(=O)N4CCOCC4)cc3c2C)CC1	1%	1%	-6%	-19%	1%
COc1ccc(-c2c(C#Cc3ccsc3)c3cc(-c4ccc(OC)nc4)ccc3n2C)cc1	-2%	-1%	2%	.	4%
COc1ccc(C(=O)Nc2cccc(C(C)=O)c2)cc1OC	7%	18%	18%	14%	?
COc1ccc(NC(C)=O)cc1S(=O)(=O)Nc1ccccc1C(=O)NCCc1ccccc1	2µM*	2.2µM*	?	.	17µM*
CCc1ccccc1NC(=O)C(C)n1nc(-c2ccc(C)c(C)c2)ccc1=O (stereo not given)	.	.	.	.	-12%

From PubChem BioAssay
